# Test results from PubChem BioAssay (NCI).
# Compounds without any hit were thinned out: in the full panel of roughly 83,000, 20% have a hit.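 Percent growth is the endpoint: 0 to 100 indicates growth inhibition (40 means 60% inhibition), 0 means no net growth, and negative values indicate cell death.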 Unmarked numbers belong to inactive results. Active and inactive are the calls of the source. How the source made its calls: active means growth percent below 10; inactive means the rest.
# Experiments:
# Assay in all cases: NCI-60 one-dose screen, 48 h (100 = growth as untreated, 0 = no growth, -100 = all killed)
# Settings in all cases: 10 µM unless noted
# NCI-H23 lung = system: NCI-H23 lung
# NCI-H226 lung = system: NCI-H226 lung
# NCI-H322M lung = system: NCI-H322M lung
# HOP-62 NSCLC = system: HOP-62 NSCLC
# NCI-H460 lung = system: NCI-H460 lung
# HOP-92 NSCLC = system: HOP-92 NSCLC
# NCI-H522 lung = system: NCI-H522 lung
# A549/ATCC NSCLC = system: A549/ATCC NSCLC
# 786-0 renal = system: 786-0 renal
# COLO 205 colon = system: COLO 205 colon
# DU-145 prostate = system: DU-145 prostate
# K-562 leukemia = system: K-562 leukemia
# MALME-3M melanoma = system: MALME-3M melanoma
# MDA-MB-231 breast = system: MDA-MB-231 breast
# SF-268 CNS = system: SF-268 CNS
# SF-295 CNS = system: SF-295 CNS
# SF-539 CNS = system: SF-539 CNS
# UACC-257 melanoma = system: UACC-257 melanoma
# M14 melanoma = system: M14 melanoma
# RXF 393 renal = system: RXF 393 renal
Compound,growth (NCI-H23 lung),growth (NCI-H226 lung),growth (NCI-H322M lung),growth (HOP-62 NSCLC),growth (NCI-H460 lung),growth (HOP-92 NSCLC),growth (NCI-H522 lung),growth (A549/ATCC NSCLC),growth (786-0 renal),growth (COLO 205 colon),growth (DU-145 prostate),growth (K-562 leukemia),growth (MALME-3M melanoma),growth (MDA-MB-231 breast),growth (SF-268 CNS),growth (SF-295 CNS),growth (SF-539 CNS),growth (UACC-257 melanoma),growth (M14 melanoma),growth (RXF 393 renal)
CCc1cccc(CC)c1N1C(=O)C=CC1=O,108%,117%,95.3%,83.7%,96.1%,56.5%,91.6%,71.9%,82.5%,75.8%,112%,23.8%,121%,132%,97.6%,106%,107%,81.6%,86.6%,–
CCCC[n+]1c(/C=C\c2c(OC)cc(OC)cc2OC)ccc2ccccc21,-4.06% (active),9.84% (active),4.8% (active),13.8%,-43.2% (active),-20% (active),-73.4% (active),-22.9% (active),21.5%,-53.3% (active),23%,0.911% (active),13%,-15.1% (active),22%,-74.7% (active),10.3%,-41.5% (active),9% (active),–
Cc1nc(Sc2nc3ccc([N+](=O)[O-])cc3s2)sc1C,-3.96% (active),2.43% (active),89.2%,72.2%,11.7%,1.28% (active),-48.1% (active),55.9%,19.6%,27.1%,31.1%,3.13% (active),-14.3% (active),-15.6% (active),18.7%,82.1%,–,36.8%,11.5%,-2.1% (active)
CCCCCCCCCCCC[N+]1(CCCCCCCCCCCC)CCCC(C)C1 (stereo not given),-91.9% (active),-77% (active),-85.9% (active),-96.3% (active),-90.7% (active),-86.5% (active),-90.1% (active),-98.6% (active),-98.4% (active),-98.8% (active),-83.8% (active),-79.1% (active),-75.1% (active),-82.6% (active),-87.7% (active),-77.1% (active),-99.6% (active),-96.2% (active),-97.3% (active),–
CC(=O)C1Cc2ccccc2C1=O (stereo not given),95.4%,103%,89.5%,90.5%,111%,105%,122%,106%,103%,121%,106%,116%,94.3%,98.8%,103%,100%,99.6%,89.8%,109%,–
C/C(=N\NC(=S)N1CC2CCC(CC2)C1)c1ccccn1,30.4%,11.7%,4.2% (active),24%,-3.66% (active),34.1%,16.8%,5.42% (active),3.86% (active),4.4% (active),19.4%,3.3% (active),-1.66% (active),15.7%,15.5%,–,3.7% (active),5.97% (active),-32.4% (active),-7.47% (active)
COc1ccc(C(Cn2ccnc2)Sc2ccc(Cl)c(Cl)c2)cc1 (stereo not given),82.8%,69.7%,91.3%,85.5%,78.2%,50.7%,60.2%,88.1%,77.8%,87.6%,100%,56.2%,96.1%,79.1%,90.9%,–,95.6%,92.1%,71.6%,–
N=C1C=C(N)C(=O)c2ccccc21,-82.3% (active),-63% (active),-88.4% (active),-94.3% (active),-67.8% (active),-38.8% (active),-67% (active),-71.7% (active),-99.6% (active),-93.7% (active),-99.5% (active),-4.96% (active),-83.7% (active),-12.5% (active),-68.4% (active),–,-95.8% (active),-77.2% (active),-86.5% (active),-97.1% (active)
COC(=O)c1ccc(=O)c2nc3/c(=C/O)c(O)cc(=O)c3[nH]c12,15.1%,34.9%,29.1%,-9.51% (active),19.9%,-1.12% (active),6.78% (active),27.7%,11.8%,51%,29.5%,7.14% (active),1.52% (active),45.3%,14.5%,6.32% (active),12.6%,5.98% (active),26.8%,–
